The assay in a line: fluorescent counter-screen in isolated mitochondria, dose response, counter-screen for MPTP inhibitor project, biochemical, fluorescence, uHTS hits (AID 651564). Conditions: isolated mitochondria counterscreen, fluorescence read-out. For orientation: The purpose of a counterscreen is to sort out artefacts and off-target activity.

Among the data in PubChem BioAssay AID651564 (Sanford-Burnham Center for Chemical Genomics, 2012) are IC50 values, retold here.

The other results are listed elsewhere or left out. Unmarked numbers belong to inactive results. The source made the active and inactive calls. Cut-off read from the data, not from the text of the source: active = IC50 below about 80 µM; inactive = the rest.

On to `Cc1cc(C)c(NC(=O)C[N+](C)(C)CC(O)COc2cccc3ccccc23)c(C)c1` (stereo not given), for which the IC50 is 47.5 µM (active).

Turning to `O=C(Nc1cccc(-c2cccc(Cl)c2)c1)C1CCN(C2CCC2)CC1`, the IC50 was 33.6 µM (active). To `N=c1n(Cc2ccc(Cl)cc2)c2ccccc2n1CC(O)c1ccco1` (stereo not given) belongs 13.1 µM (active); to `Clc1ccc(-c2cc(C3CCNCC3)[nH]n2)c(Cl)c1`, greater than 80 µM; to `FC(F)(F)COc1nc(N2CCCCC2)nc(N2CCNCC2)n1`, greater than 80 µM. To `CN(C)Cc1ccc(F)cc1Sc1cc(Cl)ccc1Cl` belongs 69.1 µM (active); to `Brc1ccc(CSc2ccc(-c3ccco3)nn2)cc1`, greater than 80 µM.

For the compound `Cc1ccc2c(c1)C1CN(C)CCC1N2S(=O)(=O)c1ccc(Oc2ccc([N+](=O)[O-])cc2)cc1` (stereo not given), the IC50 was greater than 80 µM.

Turning to `CCOC(=O)c1c(NC(=O)CSc2cn(CC)c3ccccc23)sc2c1CCC2`, the IC50 is greater than 80 µM.

As for `CCNCCC(=O)N1c2ccccc2Sc2ccc(NC(=O)OCC)cc21`, the IC50 was greater than 80 µM.

Take `COc1ccc(/C=C(/CC(=O)Nc2ccc(C)cc2)c2nc3ccccc3s2)cc1`: the IC50 was greater than 80 µM. To `O=C(COC(=O)c1ccccc1NC(=O)c1ccco1)Nc1ccc2c(c1)OC(F)(F)O2` belongs 10.7 µM (active); to `Cc1ccc(-c2noc(CCC(=O)Nc3ccccc3N3CCN(C)CC3)n2)cc1`, greater than 80 µM.

On to `O=C(NC1CCN(Cc2ccccc2)CC1)c1cc(Br)c(Br)[nH]1`, for which the IC50 is greater than 80 µM. To `NC(N)=N/N=C/c1ccc(Cl)c([N+](=O)[O-])c1` belongs 71.5 µM (active).

Broadly, the IC50 is the point on the concentration scale where inhibition reaches its midpoint.
